Autophagy HCS – autophagy modulation, high-content screen. MEF GFP-LC3 puncta imaging; test concentration mostly 10 µM. calls only at 10 µM (by protocol). 0.98% of 190,000 active. AID 463193;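 active = percentage of spot-positive cells more than 3 SD above its plate mean, without a fluorescence outlier flag or 80% toxicity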
PERK inhibitor – human PERK inhibition, primary cell-based screen. Q9NZJ5. CHO PERK-DD fusion, SEAP luminescence translation reporter. inhibition, % at 5.6 µM. 0.17% of 220,000 active;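 active = inhibition above the mean inhibition of all tested compounds plus 3 SD, set separately per screening campaign, cut at about 2.9% in these data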;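 also: PERK kinase domain activated by AP20187 dimerizer at 100 nM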
Insulin prom up – MIN6 insulin promoter up-regulation. MIN6 insulin promoter-GFP reporter, high-content imaging; active compounds read high. z-score at 5 µM. 0.3% of 190,000 active. AID 1625;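 active = z-score above 3 at 5 µM with at least 500 cells counted in the well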
eIF4E-4G inh – eIF4E/eIF4G interaction inhibition in translation initiation. 0.37% of 220,000 active. AID 782. inhibition, % at 21.7 µM. TR-FRET eIF4E-eIF4GI(517-606) binding, 2 h;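 active = inhibition above about 30%, limit read from the data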
INS promoter inh – TRM-6 insulin promoter activity inhibition. TRM-6 cells (human fetal islet line), insulin promoter-eGFP reporter, imaging; reporter expression induced with tamoxifen. inhibition, % at 2 µM. 0.9% of 130,000 active;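 active = inhibition above the mean plus 3 SD, with well images judged a real hit on visual review, cut at about 60% in these data, passing the limit was not always enough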
Of the large screens only hits and unclear results are named; the others gave an inactive call; [ ] = another dose, or the depositor's remark. This is a sample that favours compounds with a hit; in the whole collection about 2% have one here.

CCCCCC(=O)N/N=C(\C)c1ccc(Cl)cc1	INS promoter inh 100
CCN(C(=O)COC(=O)c1cccnc1Nc1ccccc1F)C1CCS(=O)(=O)C1 (centres undefined)	none
CC(/C=N/NC(=O)c1cc(-c2ccncc2)nc2ccccc12)=C\c1ccco1	Autophagy HCS active (no result: Insulin prom up)
O=C(O)c1cc(-c2ccco2)nn1-c1ccc(Cl)cc1	eIF4E-4G inh 31.2 (no result: INS promoter inh)
CCOc1ccc(N(CC(=O)NCC2CCCO2)S(=O)(=O)c2ccc(SC)cc2)cc1 (centres undefined)	none
CCOC(=O)C1(Cc2ccccc2)CCN(Cc2cccc3c2OCO3)CC1	Autophagy HCS active (no result: INS promoter inh)
Cc1ccc(C)n1CCN1CCN(CC(=O)Nc2cc(C(F)(F)F)ccc2Cl)CC1	Autophagy HCS active
CC(C)Cc1csc(NC(=O)c2ccc(Br)cc2)c1C(=O)O	PERK inhibitor 3.2 (no result: Autophagy HCS, INS promoter inh)
Cc1cc(C)c(Nc2cc(S(=O)(=O)O)c(N)c3c2C(=O)c2ccccc2C3=O)c(C)c1	eIF4E-4G inh 56.1[fluorescence artefact?] (no result: INS promoter inh)
Cc1cc(C)cc(NC(=O)c2ccccc2CC[N+](=O)[O-])c1	eIF4E-4G inh 76.4
Fc1cccc(Cl)c1CNCc1ccccc1Cl	none (no result: Insulin prom up)
Nc1ccc(Br)c2c1C(=O)c1ccccc1C2=O	none
CCOC(=O)c1nc2sc3c(c2c(=O)[nH]1)CCCC3	none
Cc1nc(NCc2ccc3c(c2)OCO3)c2nnn(Cc3ccccc3)c2n1	Autophagy HCS active
COC(=O)C(NC(C)=O)(Nc1nc2c(C)cc(C)cc2s1)C(F)(F)F (centres undefined)	none (no result: Insulin prom up)
COc1ccc(-c2ccnc3nc(N4CCN(c5ccccc5)CC4)nn23)cc1	none
Cc1ccc(OCC(=O)N/N=C/c2cc([N+](=O)[O-])ccc2N2CCCCC2)cc1	Autophagy HCS active
CCCc1nc2ccccc2c(=O)n1N	PERK inhibitor 3.6 (no result: Insulin prom up)
COc1ccc2[nH]c3c(=O)n(N)c(C)nc3c2c1	INS promoter inh 81
S=C1N(c2ccccc2)CN(CCN2CCOCC2)CN1c1ccccc1	eIF4E-4G inh 38.9 (no result: Autophagy HCS, INS promoter inh)
COc1ccccc1C(=O)COC(=O)c1ccc(N(C)C)cc1	none (no result: INS promoter inh)
Cc1ccc(N=Cc2c(O)n(-c3ccc4c(c3)OCO4)c(=O)c3ccccc23)cc1	Autophagy HCS active (no result: Insulin prom up)
Cc1ccc(-c2[nH]ncc2/C=N/n2c(COc3ccccc3C)nc3ccccc3c2=O)cc1	none
CCOC(=O)C1(Cc2ccccc2)CCN(Cc2cc(OC)c3c(c2)OCO3)CC1	none (no result: INS promoter inh)
O=C(CSc1nnc(-c2ccco2)n1-c1ccccc1)NCc1ccco1	INS promoter inh 81
CCN1CCN(CCNC(=O)c2ccc3c(c2)N(Cc2ccc(F)cc2)C(=O)/C(=C/c2ccccc2)S3)CC1	eIF4E-4G inh 37
Cc1ccc(N=Cc2nc(-c3ccc(C)cc3)oc2O)cc1	eIF4E-4G inh 66.0 (no result: INS promoter inh)
COc1ccc(-n2c(SCC(=O)Nc3sc4c(c3C#N)CCCC4)nnc2-c2ccccc2OC)cc1	none
CC(NC(=O)Cn1ncc(Cl)c(Cl)c1=O)C12CC3CC(CC(C3)C1)C2 (centres undefined)	none (no result: Insulin prom up)
CCOC(=O)c1cnn2c(C(F)(F)F)cc(-c3ccccc3)nc12	none (no result: Insulin prom up)
CCOC(=O)C1(Cc2ccccc2)CCN(Cc2ccon2)CC1	Autophagy HCS active
O=C(Nc1ccc([N+](=O)[O-])cn1)C1CC2CCC1C2 (centres undefined)	INS promoter inh 69.2
CCc1ccc2c(c1)c(N=NC1=NC(=O)CS1)c(O)n2C	INS promoter inh 79
CCN(CC)C(=O)c1ccc2nc3ccccc3nc2c1	none
CC1=C(C(=O)Nc2ccccc2)C(c2ccc(C)o2)n2c(s/c(=C/c3ccccc3)c2=O)=N1 (centres undefined)	none
CCOc1ccccc1C(=O)N1CCN(c2cccc(Cl)c2)CC1	Autophagy HCS active
Cc1c(Cl)cccc1NC(=O)CCC(=O)NNC(=O)c1ccccc1Cl	eIF4E-4G inh 64.5 (no result: INS promoter inh)
Cc1cc(NC(=O)c2ccccc2)n(-c2nc3ccccc3[nH]2)n1	Autophagy HCS active
CCN(CC)CCCC(C)Nc1c2ccc(Cl)cc2nc2ccc(OC)cc12 (centres undefined)	Insulin prom up 12 (no result: Autophagy HCS, INS promoter inh)
O=C(OCC(=O)N1CCCc2ccccc21)c1cncc(Br)c1	none (no result: INS promoter inh)
Cc1cccn2c(=O)c3cc(C#N)c(=NC(=O)c4ccco4)n(Cc4ccco4)c3nc12	none (no result: Autophagy HCS, INS promoter inh)
Cc1ccc(C(=O)N/C(=C\c2ccc3c(c2)OCO3)C(=O)Nc2ccc(C(=O)O)cc2)cc1	none (no result: INS promoter inh)
N#Cc1c(NC(=S)NC(=O)c2ccccc2)sc2c1CCN(CCc1ccccc1)C2	Autophagy HCS active (no result: Insulin prom up)
Cc1cc(C)nc(Nc2n[nH]c(-c3ccccc3C)n2)n1	Autophagy HCS active (no result: INS promoter inh)
CCOC(=O)CSc1nnc(CNC(=O)c2ccc(S(=O)(=O)N3CCOCC3)cc2)n1C	none (no result: INS promoter inh)
CCn1c(=O)c(C)nn2c3ccccc3nc12	none
CCOc1ccc(Cn2c(C)nc([N+](=O)[O-])c2SCC(O)CCl)cc1[N+](=O)[O-] (centres undefined)	none
CCCCCn1c(=O)[nH]c2cc(C(=O)N3CCN(Cc4ccc5c(c4)OCO5)CC3)ccc2c1=O	eIF4E-4G inh 44 (no result: Insulin prom up)
Cc1ccc(Cn2c(=O)sc3ccccc3c2=O)cc1	none
COc1cc(C2C(C#N)=C(N)OC3=C2C(=O)CCC3)c([N+](=O)[O-])cc1OC (centres undefined)	none (no result: INS promoter inh)
CCCc1cc(C(=O)O)c2ccccc2n1	none
CCn1c(SCC(=O)Nc2ccc(S(=O)(=O)Nc3ccccn3)cc2)nnc1-c1ccncc1	none
CCCOC(=O)CCCN1C(=O)/C(=C2\SC(=S)N(CCCC(=O)OCCC)C2=O)SC1=S	PERK inhibitor 3.4 (no result: Autophagy HCS, INS promoter inh)
CCCn1c(SCC(=O)N2c3ccc(F)cc3CCC2C)nnc1-c1ccccn1 (centres undefined)	none
COC(=O)C1=C(C)N(CCc2c[nH]c3ccc(OC)cc23)C(=O)C1	none
CCC(C)n1c(NC(=O)c2ccccc2)c(C#N)c2nc3ccccc3nc21 (centres undefined)	Autophagy HCS active (no result: Insulin prom up, eIF4E-4G inh)
O=C(NCc1ccco1)c1nn2c(C(F)(F)F)cc(-c3cccs3)nc2c1Br	none
CCOC(=O)c1cnc2c(C)c(-c3ccccc3)[nH]n2c1=O	none
Cc1ccc(NC(=O)/C(C#N)=C/c2ccc(C)s2)c(C)c1	Autophagy HCS active
O=C(CSC1=NC(=O)C(c2ccccc2)C(=O)N1)Nc1ccccc1[N+](=O)[O-] (centres undefined)	none (no result: INS promoter inh)
COc1ccc(Nc2nc3c(C)cccc3cc2C#N)c(OC)c1	Autophagy HCS active
CCC(=O)NC(=S)Nc1ccc(NC(=S)NC(=O)c2ccccc2)cc1	none
Cc1cccc(C)c1OCCNC(=O)OCc1ccccc1	none (no result: INS promoter inh)
O=C(O)c1cc(-c2ccccc2)n(-c2ccccc2C(=O)O)n1	eIF4E-4G inh 42
O=c1[nH]c2cc3ccccc3cc2nc1C(F)(F)F	none (no result: INS promoter inh)
Cc1cc2c3c(ccc(C)c3n1)N=CN2c1ccccc1	INS promoter inh 81
Clc1ccc(OCCSc2ncccn2)cc1	INS promoter inh 66.2
Cn1nccc1CNC(=O)c1c(Cl)cnn1C	INS promoter inh 73 (no result: Insulin prom up)

Source: PubChem
